Values joined by “and” are separate entries in the source; they are usually repeats but may differ in a detail not shown here. Identical values can stand only once. Records with an inconclusive call do not appear. Active and inactive are the calls of the source. Rule for the calls, unless noted: active = hit-call score of the fitted dose curve at least 0.9, where 1 is the maximum; inconclusive = response in the unintended direction; inactive = score below 0.9.
Tests used:
[1] = target: human Peroxisome Proliferator-activated Receptor delta (PPARd), PPARD (gene 5467) (UniProt Q03181); test: ATG_PPARd_TRANS: Attagene TRANS-FACTORIAL HepG2 Assay for human Peroxisome Proliferator-activated Receptor delta (PPARd) (AID 2283002)
Summary of the method: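 HepG2 cells transiently transfected with GAL4-UAS multiplexed reporter units driven by exogenous chimeric NR-GAL4 proteins; 24 h compound exposure. Reporter mRNA measured by RT-PCR, 6-FAM primer extension, HpaI digestion and capillary electrophoresis; gain of signal fitted relative to DMSO.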

[2] = read-out: Intercellular Adhesion Molecule 1 (ICAM1), ICAM1 (gene 3383); test: BSK_3C_ICAM1: BioMAP Diversity Plus: 3C Assay for Intercellular Adhesion Molecule 1 (ICAM1) Biomarker Activity (AID 2283003; active = hit-call score of the fitted dose curve at least 0.9, where 1 is the maximum; inactive = score below 0.9); settings: primary human endothelial cells (HUVEC); actives raise or lower the signal
Summary of the method: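 Using DMSO as baseline, bidirectional curve fitting was applied to ICAM-1 ELISA signals from HUVEC in the 3C system, measured 24 h after compound addition.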

[3] = BSK_3C_Proliferation: Cell Proliferation Assessment in the BioMAP Diversity Plus: 3C Assay (AID 2283006; active = hit-call score of the fitted dose curve at least 0.9, where 1 is the maximum; inactive = score below 0.9;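 for AC50: potency may reflect either rise or fall in cell number versus DMSO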); settings: primary human endothelial cells (HUVEC)
Summary of the method: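 Measured here: sulforhodamine B (0.1%) staining of TCA-fixed sub-confluent umbilical vein endothelial cultures 48 h post-dosing, absorbance 560 nm. DMSO served as negative control and baseline; both signal gain and loss were modelled.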

[4] = target: Peroxisome proliferator-activated receptor gamma (Homo sapiens) (UniProt P37231); test: ATG_PPARg_TRANS: Attagene TRANS-FACTORIAL HepG2 Assay for human Peroxisome Proliferator-activated Receptor-gamma (PPARg) (AID 2283007)
Summary of the method: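 Endpoint reflects upward reporter mRNA change versus DMSO controls. Setup: transiently transfected HepG2, GAL4-UAS reporters driven by chimeric NR-Gal4, 24 h incubation, RT-PCR with capillary electrophoresis read-out.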

[5] = target: Nuclear receptor subfamily 1 group I member 2 (Homo sapiens) (UniProt O75469); test: ATG_PXR_TRANS: Attagene TRANS-FACTORIAL HepG2 Assay for human Pregnane X Receptor (PXR) (AID 2283008)
Summary of the method: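 HepG2 transfected (FuGene 6) with GAL4-UAS reporter units + PXR-Gal4 chimera; dosed 24 h. Total RNA → oligo(dT) RT → PCR → 6-FAM primer extension → HpaI cut → CE. Gain-of-signal vs DMSO.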

[6] = target: human RAR-related Orphan Receptor beta (RORb), RORB (gene 6096) (UniProt Q92753); test: ATG_RORb_TRANS: Attagene TRANS-FACTORIAL HepG2 Assay for human RAR-related Orphan Receptor beta (RORb) (AID 2283010)
Summary of the method: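 Multiplexed transcription-factor reporter assay: HepG2 cells transiently carrying NR-Gal4/GAL4-UAS constructs, 24 h treatment, mRNA quantified by RT-PCR plus capillary electrophoresis fluorescence; activity scored as induction over DMSO.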

[7] = target: human Retinoid X Receptor beta (RXRb), RXRB (gene 6257) (UniProt P28702); test: ATG_RXRb_TRANS: Attagene TRANS-FACTORIAL HepG2 Assay for human Retinoid X Receptor beta (RXRb) (AID 2283013)
Summary of the method: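 After a 24 h incubation with test chemical, transfected HepG2 cells carrying NR-Gal4 fusions and GAL4-UAS reporter transcription units yield RNA whose reporter cDNA is FAM-labelled, HpaI-cut and sized by capillary electrophoresis; increases over DMSO are scored.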

[8] = target: human Thyroid Receptor alpha (THRa1), THRA (gene 7067) (UniProt P10827); test: ATG_THRa1_TRANS: Attagene TRANS-FACTORIAL HepG2 Assay for human Thyroid Receptor alpha (THRa1) (AID 2283014)
Summary of the method: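 Measured here is mRNA from a GAL4-UAS reporter in transfected HepG2 cells carrying a Gal4-fused receptor, 24 h post-dose. DMSO served as negative control and baseline.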

[9] = read-out: E-selectin (Homo sapiens) (UniProt P16581); test: BSK_3C_Eselectin: BioMAP Diversity Plus: 3C Assay for Eselectin Biomarker Activity (AID 2283015; active = hit-call score of the fitted dose curve at least 0.9, where 1 is the maximum; inactive = score below 0.9); settings: primary human endothelial cells (HUVEC); actives raise or lower the signal
Summary of the method: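 Endpoint derived by bidirectional fitting against DMSO vehicle; signal is ELISA-detected E-selectin from primary HUVEC at 24 h post-dosing, with parallel SRB staining (0.1% SRB, 560 nm) flagging cytotoxicity.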

[10] = read-out: Interleukin-1 alpha (IL1a), IL1A (gene 3552); test: BSK_BE3C_IL1a: BioMAP Diversity Plus: BE3C Assay for Interleukin-1 alpha (IL1a) Biomarker Activity (AID 2283016; active = hit-call score of the fitted dose curve at least 0.9, where 1 is the maximum; inactive = score below 0.9); settings: primary human bronchial epithelial cells; actives raise or lower the signal
Summary of the method: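 Measured in human lung primary bronchial epithelial cells: IL-1a by ELISA at 24 h after dosing, with bidirectional fitting against DMSO.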

[11] = read-out: Monocyte Chemoattractant Protein-1 (MCP1), CCL2 (gene 6347); test: BSK_3C_MCP1: BioMAP Diversity Plus: 3C Assay for Monocyte Chemoattractant Protein-1 (MCP1) Biomarker Activity (AID 2283017; active = hit-call score of the fitted dose curve at least 0.9, where 1 is the maximum; inactive = score below 0.9); settings: primary human endothelial cells (HUVEC); actives raise or lower the signal
Summary of the method: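 Using human vascular primary endothelium, researchers measured MCP-1 by ELISA 24 h after treatment, with DMSO serving as negative control for bidirectional fitting.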

[12] = read-out: Monocyte Chemoattractant Protein-1 (MCP1), CCL2 (gene 6347); test: BSK_4H_MCP1: BioMAP Diversity Plus: 4H Assay for Monocyte Chemoattractant Protein-1 (MCP1) Biomarker Activity (AID 2283018; active = hit-call score of the fitted dose curve at least 0.9, where 1 is the maximum; inactive = score below 0.9); settings: primary human endothelial cells (HUVEC); actives raise or lower the signal
Summary of the method: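 Primary human umbilical vein endothelium is exposed to chemical for 24 h before MCP-1 is assayed by ELISA. Concentration-response fitted bidirectionally relative to DMSO.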

[13] = read-out: Human Leukocyte Antigen - DR isotype (HLADR), HLA-DRA (gene 3122); test: BSK_3C_HLADR: BioMAP Diversity Plus: 3C Assay for Human Leukocyte Antigen - DR isotype (HLADR) Biomarker Activity (AID 2283019; active = hit-call score of the fitted dose curve at least 0.9, where 1 is the maximum; inactive = score below 0.9); settings: primary human endothelial cells (HUVEC); actives raise or lower the signal
Summary of the method: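 Compound added to primary HUVEC cultures, 24 h incubation, then HLA-DR determined by ELISA; endpoint derived by bidirectional fitting relative to DMSO negative control.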

[14] = read-out: Interleukin-8 (IL8), CXCL8 (gene 3576); test: BSK_3C_IL8: BioMAP Diversity Plus: 3C Assay for Interleukin-8 (IL8) Biomarker Activity (AID 2283020; active = hit-call score of the fitted dose curve at least 0.9, where 1 is the maximum; inactive = score below 0.9); settings: primary human endothelial cells (HUVEC); actives raise or lower the signal
Summary of the method: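 Using DMSO-treated wells as the baseline, bidirectional curve fitting was applied to ELISA-measured IL-8 from human umbilical vein endothelial cultures sampled 24 h after compound addition.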

[15] = target: human Peroxisome Proliferator-activated Receptor alpha (PPARa), PPARA (gene 5465) (UniProt Q07869); test: ATG_PPARa_TRANS: Attagene TRANS-FACTORIAL HepG2 Assay for human Peroxisome Proliferator-activated Receptor alpha (PPARa) (AID 2283001);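 for AC50: potency for gain of reporter signal over DMSO so agonist or activator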
Summary of the method: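 Transient HepG2 transfection, GAL4-UAS reporters, NR-Gal4 chimeras; 24 h compound exposure. Readout: reporter transcripts by RT-PCR, 6-FAM primer extension, HpaI digest, capillary electrophoresis. Positive direction vs DMSO baseline.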

[16] = target: Retinoic acid receptor RXR-alpha (Homo sapiens) (UniProt P19793); test: ATG_RXRa_TRANS: Attagene TRANS-FACTORIAL HepG2 Assay for human Retinoid X Receptor alpha (RXRa) (AID 2283012)
Summary of the method: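 Chimeric NR-GAL4 trans-activation in HepG2, 24 h treatment; reporter transcripts quantified by fluorescence on capillary electrophoresis, analysed for upward change from DMSO.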

[17] = target: human RAR-related Orphan Receptor gamma (RORg), RORC (gene 6097) (UniProt P51449); test: ATG_RORg_TRANS: Attagene TRANS-FACTORIAL HepG2 Assay for human RAR-related Orphan Receptor gamma (RORg) (AID 2283011)
Summary of the method: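 Chimeric RORg-Gal4 transactivation in transfected HepG2; 24 h exposure; RT-PCR/capillary electrophoresis readout of reporter mRNA, DMSO baseline.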

[18] = target: human Retinoic Acid Receptor gamma (RARg), RARG (gene 5916) (UniProt P13631); test: ATG_RARg_TRANS: Attagene TRANS-FACTORIAL HepG2 Assay for human Retinoic Acid Receptor gamma (RARg) (AID 2283009)
Summary of the method: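 Gain-of-signal relative to DMSO is reported from fluorescent capillary electrophoresis of RT-PCR reporter products. These came from HepG2 cells expressing transfected RARg-GAL4 chimeras with UAS reporters, harvested 24 h after dosing.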

Measured: AC50

Sequence of human Peroxisome Proliferator-activated Receptor alpha (PPARa), PPARA (gene 5465) (Q07869 whole entry, looked up, the tested form may be a part): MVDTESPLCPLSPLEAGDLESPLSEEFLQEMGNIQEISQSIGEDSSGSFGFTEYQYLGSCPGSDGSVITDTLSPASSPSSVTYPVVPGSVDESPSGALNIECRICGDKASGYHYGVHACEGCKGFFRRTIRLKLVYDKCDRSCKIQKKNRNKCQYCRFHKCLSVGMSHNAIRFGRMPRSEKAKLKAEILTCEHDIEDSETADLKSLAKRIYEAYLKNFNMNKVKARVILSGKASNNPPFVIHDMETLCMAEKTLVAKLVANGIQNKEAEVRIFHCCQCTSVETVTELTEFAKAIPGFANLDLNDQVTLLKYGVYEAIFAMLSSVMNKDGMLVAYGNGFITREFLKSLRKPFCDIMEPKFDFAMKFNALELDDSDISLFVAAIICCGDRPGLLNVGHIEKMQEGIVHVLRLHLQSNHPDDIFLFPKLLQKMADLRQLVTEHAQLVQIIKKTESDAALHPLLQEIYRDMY
Sequence of Retinoic acid receptor RXR-alpha (Homo sapiens) (P19793 whole entry, looked up, the tested form may be a part): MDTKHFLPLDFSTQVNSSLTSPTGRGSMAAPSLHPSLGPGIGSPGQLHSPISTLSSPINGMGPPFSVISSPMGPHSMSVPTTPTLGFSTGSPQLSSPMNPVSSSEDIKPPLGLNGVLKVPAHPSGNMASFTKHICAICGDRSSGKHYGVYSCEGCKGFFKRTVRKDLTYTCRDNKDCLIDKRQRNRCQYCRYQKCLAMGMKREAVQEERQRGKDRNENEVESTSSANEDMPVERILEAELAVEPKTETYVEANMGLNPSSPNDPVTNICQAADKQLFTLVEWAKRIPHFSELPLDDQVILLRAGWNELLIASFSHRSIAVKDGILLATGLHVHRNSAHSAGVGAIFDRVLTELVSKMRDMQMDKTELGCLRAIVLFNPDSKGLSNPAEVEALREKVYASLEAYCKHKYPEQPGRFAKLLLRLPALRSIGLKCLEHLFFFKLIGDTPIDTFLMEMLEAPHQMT
Sequence of human RAR-related Orphan Receptor gamma (RORg), RORC (gene 6097) (P51449 whole entry, looked up, the tested form may be a part): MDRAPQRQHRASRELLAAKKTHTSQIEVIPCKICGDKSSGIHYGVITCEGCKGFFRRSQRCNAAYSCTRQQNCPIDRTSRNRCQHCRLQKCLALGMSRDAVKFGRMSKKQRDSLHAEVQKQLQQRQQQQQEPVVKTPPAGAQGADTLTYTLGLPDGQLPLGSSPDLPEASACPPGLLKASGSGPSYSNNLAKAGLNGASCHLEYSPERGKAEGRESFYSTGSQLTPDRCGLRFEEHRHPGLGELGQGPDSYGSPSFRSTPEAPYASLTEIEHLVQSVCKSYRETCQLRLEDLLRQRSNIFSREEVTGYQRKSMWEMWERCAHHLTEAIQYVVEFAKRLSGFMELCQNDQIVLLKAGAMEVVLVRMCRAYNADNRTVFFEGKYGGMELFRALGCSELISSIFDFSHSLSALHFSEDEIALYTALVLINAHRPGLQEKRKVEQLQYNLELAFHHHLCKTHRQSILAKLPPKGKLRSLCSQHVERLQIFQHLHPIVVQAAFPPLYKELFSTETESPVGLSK
Sequence of Peroxisome proliferator-activated receptor gamma (Homo sapiens) (P37231 whole entry, looked up, the tested form may be a part): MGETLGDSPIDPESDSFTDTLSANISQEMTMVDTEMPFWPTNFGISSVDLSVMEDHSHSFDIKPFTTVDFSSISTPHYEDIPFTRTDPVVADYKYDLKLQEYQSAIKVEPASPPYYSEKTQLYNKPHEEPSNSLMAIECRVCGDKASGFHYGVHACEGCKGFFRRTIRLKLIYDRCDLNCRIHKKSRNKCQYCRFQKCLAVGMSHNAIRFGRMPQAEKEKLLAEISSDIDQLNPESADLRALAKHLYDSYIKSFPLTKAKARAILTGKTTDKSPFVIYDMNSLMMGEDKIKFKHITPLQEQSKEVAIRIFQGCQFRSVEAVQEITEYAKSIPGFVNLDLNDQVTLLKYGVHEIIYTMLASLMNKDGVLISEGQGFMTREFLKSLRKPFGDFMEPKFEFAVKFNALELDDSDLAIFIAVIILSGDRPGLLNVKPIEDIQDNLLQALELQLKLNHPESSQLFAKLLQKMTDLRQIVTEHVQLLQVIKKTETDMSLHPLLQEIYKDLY
Sequence of human RAR-related Orphan Receptor beta (RORb), RORB (gene 6096) (Q92753 whole entry, looked up, the tested form may be a part): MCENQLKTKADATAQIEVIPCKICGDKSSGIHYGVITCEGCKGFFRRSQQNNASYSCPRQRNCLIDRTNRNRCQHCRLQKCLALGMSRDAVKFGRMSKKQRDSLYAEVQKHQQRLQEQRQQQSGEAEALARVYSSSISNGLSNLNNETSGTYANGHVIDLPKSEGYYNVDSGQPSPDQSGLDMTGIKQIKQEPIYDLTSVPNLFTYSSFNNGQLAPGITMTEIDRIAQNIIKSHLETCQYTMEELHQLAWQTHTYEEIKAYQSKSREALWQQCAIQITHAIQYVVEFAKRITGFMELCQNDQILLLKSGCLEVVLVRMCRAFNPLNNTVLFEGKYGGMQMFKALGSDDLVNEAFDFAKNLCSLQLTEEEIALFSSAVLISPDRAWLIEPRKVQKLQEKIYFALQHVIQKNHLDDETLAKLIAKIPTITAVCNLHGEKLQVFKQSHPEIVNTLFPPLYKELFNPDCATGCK
Sequence of human Thyroid Receptor alpha (THRa1), THRA (gene 7067) (P10827 whole entry, looked up, the tested form may be a part): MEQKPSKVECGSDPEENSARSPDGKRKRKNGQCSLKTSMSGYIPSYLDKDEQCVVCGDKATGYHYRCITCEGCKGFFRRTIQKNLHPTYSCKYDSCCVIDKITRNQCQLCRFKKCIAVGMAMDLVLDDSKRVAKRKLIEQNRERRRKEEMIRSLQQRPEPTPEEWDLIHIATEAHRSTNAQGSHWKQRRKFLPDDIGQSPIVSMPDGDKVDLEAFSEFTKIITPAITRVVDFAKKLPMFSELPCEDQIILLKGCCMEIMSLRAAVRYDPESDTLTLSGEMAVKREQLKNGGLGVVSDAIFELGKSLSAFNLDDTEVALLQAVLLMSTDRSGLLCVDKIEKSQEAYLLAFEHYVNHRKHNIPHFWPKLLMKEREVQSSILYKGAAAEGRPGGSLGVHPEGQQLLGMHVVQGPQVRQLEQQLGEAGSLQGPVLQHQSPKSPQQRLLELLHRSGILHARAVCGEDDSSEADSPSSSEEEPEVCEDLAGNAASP
Sequence of Nuclear receptor subfamily 1 group I member 2 (Homo sapiens) (O75469 whole entry, looked up, the tested form may be a part): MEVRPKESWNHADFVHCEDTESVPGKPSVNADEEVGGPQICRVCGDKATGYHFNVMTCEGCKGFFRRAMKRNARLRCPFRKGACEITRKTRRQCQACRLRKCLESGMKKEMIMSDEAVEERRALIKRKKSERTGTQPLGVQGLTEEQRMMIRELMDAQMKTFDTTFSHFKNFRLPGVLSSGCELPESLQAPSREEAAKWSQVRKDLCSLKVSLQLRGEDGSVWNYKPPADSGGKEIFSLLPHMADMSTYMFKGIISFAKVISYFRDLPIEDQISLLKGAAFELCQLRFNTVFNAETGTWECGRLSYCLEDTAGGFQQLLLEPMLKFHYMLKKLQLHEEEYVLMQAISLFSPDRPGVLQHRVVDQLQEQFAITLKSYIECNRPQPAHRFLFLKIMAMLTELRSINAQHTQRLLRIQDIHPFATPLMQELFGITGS
Sequence of E-selectin (Homo sapiens) (P16581 whole entry, looked up): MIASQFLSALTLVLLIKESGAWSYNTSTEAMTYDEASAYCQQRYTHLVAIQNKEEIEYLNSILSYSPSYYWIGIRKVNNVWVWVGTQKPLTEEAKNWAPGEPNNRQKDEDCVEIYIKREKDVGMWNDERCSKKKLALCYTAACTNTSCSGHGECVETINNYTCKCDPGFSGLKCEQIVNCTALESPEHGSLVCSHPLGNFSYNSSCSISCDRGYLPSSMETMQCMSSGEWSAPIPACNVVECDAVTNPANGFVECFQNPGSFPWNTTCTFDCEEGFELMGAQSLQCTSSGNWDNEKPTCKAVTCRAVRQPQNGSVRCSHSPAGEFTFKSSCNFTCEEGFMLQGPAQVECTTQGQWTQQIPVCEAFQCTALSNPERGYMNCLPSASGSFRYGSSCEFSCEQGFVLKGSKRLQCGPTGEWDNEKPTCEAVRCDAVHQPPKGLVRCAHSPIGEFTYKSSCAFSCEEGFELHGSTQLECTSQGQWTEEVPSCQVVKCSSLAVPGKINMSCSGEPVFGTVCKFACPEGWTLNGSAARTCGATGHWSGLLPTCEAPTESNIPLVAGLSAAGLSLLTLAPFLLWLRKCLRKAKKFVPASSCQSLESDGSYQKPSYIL
Sequence of human Retinoid X Receptor beta (RXRb), RXRB (gene 6257) (P28702 whole entry, looked up, the tested form may be a part): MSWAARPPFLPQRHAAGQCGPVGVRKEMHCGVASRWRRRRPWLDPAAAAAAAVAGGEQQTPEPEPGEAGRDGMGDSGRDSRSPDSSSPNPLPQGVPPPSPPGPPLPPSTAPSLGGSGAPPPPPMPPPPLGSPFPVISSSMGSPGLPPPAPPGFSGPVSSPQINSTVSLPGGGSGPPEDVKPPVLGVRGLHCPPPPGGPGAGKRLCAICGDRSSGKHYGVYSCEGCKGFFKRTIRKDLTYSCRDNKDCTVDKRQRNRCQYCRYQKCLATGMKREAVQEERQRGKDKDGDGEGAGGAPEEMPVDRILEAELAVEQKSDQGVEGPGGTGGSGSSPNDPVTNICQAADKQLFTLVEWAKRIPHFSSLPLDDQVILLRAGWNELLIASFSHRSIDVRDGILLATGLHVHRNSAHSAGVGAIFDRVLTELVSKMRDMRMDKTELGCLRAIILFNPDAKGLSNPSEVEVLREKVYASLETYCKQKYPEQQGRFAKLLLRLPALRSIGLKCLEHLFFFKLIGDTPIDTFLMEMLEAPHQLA
Sequence of human Peroxisome Proliferator-activated Receptor delta (PPARd), PPARD (gene 5467) (Q03181 whole entry, looked up, the tested form may be a part): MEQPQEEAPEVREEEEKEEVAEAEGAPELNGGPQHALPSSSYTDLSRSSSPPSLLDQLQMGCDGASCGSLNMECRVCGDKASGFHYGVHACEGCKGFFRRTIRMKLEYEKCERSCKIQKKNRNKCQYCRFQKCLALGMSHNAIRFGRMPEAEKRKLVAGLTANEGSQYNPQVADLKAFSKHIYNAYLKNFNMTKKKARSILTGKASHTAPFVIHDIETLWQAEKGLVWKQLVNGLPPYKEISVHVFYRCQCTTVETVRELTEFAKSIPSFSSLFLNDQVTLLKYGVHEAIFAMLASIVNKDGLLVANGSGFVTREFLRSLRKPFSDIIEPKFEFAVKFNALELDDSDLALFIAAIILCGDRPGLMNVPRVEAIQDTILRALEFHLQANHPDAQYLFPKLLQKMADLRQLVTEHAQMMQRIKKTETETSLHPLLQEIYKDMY

c1ccc2sc(SN(C3CCCCC3)C3CCCCC3)nc2c1
active: [3] 8.86 µM | [5] 0.629 µM | [9] 1.78 µM | [11] 10.1 µM | [12] 4.34 µM | [13] 10.2 µM
not listed: [15] | [16] | [17] | [18]
inactive: all other assays above

CCCCO
inactive: [15] | [5] | [6] | [8]

CCCCC/C=C/C=C/C=O
inactive: [1] | [5] | [16] | [8]
active: [2] 32.8 µM | [3] 20 µM | [4] 9.8 µM | [9] 30.1 µM | [10] 20 µM | [11] 29.4 µM | [12] 36.3 µM | [13] 20 µM | [14] 31.8 µM

CCCCCCCCCCCCN
inactive: [15] | [17] | [7]

CCN(CC)CCOC(=O)c1ccc(N)cc1
inactive: [15] | [7] | [8]

CCC(=O)OCc1ccccc1
not listed: [4] | [7] | [15] | [16] | [18]
inactive: all other assays above

Cc1ccc(O)c(C(C)(C)C)c1
inactive: [1] | [6] | [17] | [16]
active: [2] 33.7 µM | [3] 15.1 µM | [5] 19.1 µM | [7] 9 µM | [9] 25.5 µM | [10] 29.6 µM | [11] 27.6 µM | [12] 24.9 µM | [13] 29.8 µM | [14] 36.5 µM

CC(C)(C)c1n[nH]c(=S)n(N)c1=O
inactive: [15] | [5] | [7] | [8]

CC(C)[C@H]1CC[C@@H](C)CC1=O
inactive: [15] | [6] | [16] | [7]

O=C1NC(=O)c2ccccc21
inactive: [15] | [6] | [17]

O=C(COc1ccc(Cl)cc1)N1CCN(Cc2ccc3c(c2)OCO3)CC1
inactive: [15] | [5] | [7] | [8]

O=C1OC2(c3cc(Br)c(O)c(Br)c3Oc3c2cc(Br)c(O)c3Br)c2c(Cl)c(Cl)c(Cl)c(Cl)c21
active: [2] 7.39 µM | [3] 8.03 µM | [4] 34.7 µM | [5] 4.84 µM | [9] 5.06 µM | [10] 0.967 µM | [11] 4.82 µM | [12] 1.57 µM | [13] 2.68 µM | [14] 13.2 µM
inactive: [1]

CC(=O)[C@H]1CC[C@H]2[C@@H]3CC=C4C[C@@H](O)CC[C@]4(C)[C@H]3CC[C@]12C
active: [3] 7.47 µM and 6.54 µM | [5] 4.3 µM
not listed: [6] | [7] | [15] | [17] | [18]
inactive: all other assays above

O=C(O)c1cccc(C(F)(F)F)c1
inactive: [15] | [4] | [16]

OCc1cccnc1
inactive: [15] | [8]

Cc1ccc(C=O)cc1
inactive: [15] | [6] | [8]

Cc1c(N(C)C)c(=O)n(-c2ccccc2)n1C
inactive: [15] | [5] | [6] | [17] | [16] | [8]

NC(=O)NC1NC(=O)NC1=O (stereo not drawn)
inactive: [15] | [16] | [7] | [8]

O=CCCc1ccccc1
active: [5] 28.4 µM
inactive: [15] | [18]

CCCC(=O)C(C)=O
inactive: [15] | [5] | [17]

C=C(C)C(=O)O
inactive: [15] | [4] | [16]

CC1CCC(C(C)(C)O)CC1 (stereo not drawn)
inactive: [15] | [5] | [6] | [17] | [7] | [8]

O=C(O)CCCCCCCCCCC(=O)O
inactive: [15] | [5] | [6] | [8]

C=CC(=O)OCCn1c(=O)n(CCOC(=O)C=C)c(=O)n(CCOC(=O)C=C)c1=O
active: [15] 8.62 µM
inactive: [5] | [17] | [16] | [8]

S=C(S)NCCNC(=S)S
inactive: [15] | [4] | [17] | [16]

Nc1nc2ccc([N+](=O)[O-])cc2s1
inactive: [15] | [16] | [7] | [8]
active: [4] 29.7 µM

OCCOCCOCCOCCO
inactive: [15] | [16]

CC(C#N)(CCC(=O)O)N=NC(C)(C#N)CCC(=O)O (stereo not drawn)
inactive: [15] | [5] | [17] | [7] | [8]

COc1ccc(O)cc1
inactive: [15] | [4] | [8]

CC(C)[C@@H]1CC[C@@H](C)CC1=O
inactive: [15] | [5]

OCCN1CCNCC1
inactive: [1]

Nc1ccc(S(=O)(=O)O)c(N)c1
inactive: [15] | [7]

OCC(CO)(CO)COCC(CO)(CO)CO
inactive: [15] | [5] | [16] | [7]

CC(=O)OCc1ccc2c(c1)OCO2
inactive: [15] | [5] | [6] | [17] | [7]

COc1ccc(Cl)cc1C
inactive: [15] | [5] | [17] | [16] | [8]

— PubChem BioAssay (EPA / NIEHS)
